A selection: hits, their analogues and other compounds. The true share with any hit is near 6.6%.
KB-3-1 tox – KB-3-1 parental cell cytotoxicity. KB-3-1 viability, CellTiter-Glo ATP luminescence, 72 h. Potency, µM (series often up to 46.1 µM), actives largely listed as cytotoxic. 400,000 compounds, 1.4% hits. AID 1347075; note: % is set by controls: 0 for no effect and ±100 for the full control effect; nearly all actives have a fitted effect of over 60% in size
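Multi-concentration cytotoxicity screen in KB-3-1 cells grown in DMEM lacking phenol red with 10% FBS. After 72 h at 37 °C with compound, ATP-dependent luminescence was recorded.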
HT1080 IDH1KD tx – toxicity to HT-1080 IDH1 knockdown cells (counter line). AID 686971. HT-1080 IDH1 knockdown viability, ATP luminescence, 48 h. Potency, µM (highest dose often 46.1 µM), inactives show top-dose activity, negative = toxicity, usual class: cytotoxic. 360,000 compounds, 2% hits;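 note: 0% = DMSO wells and -100% = cell-free medium wells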
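Assay cells: HT-1080 with IDH1 knockdown, 750 per well, RPMI/5% FBS. Exposure: 48 h at 37 °C following 2 h pre-incubation. Read: CellTiter-Glo luminescence; fitted concentration-response, curve class assigned.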
HepG2 tox – HepG2 cytotoxicity, counter-screen for TGF-b inhibitors; 410,000 compounds, 0.76% hits; HepG2 CAGA-GFP viability, ATP luminescence, 18 h; Potency, µM (highest dose often 46.1 µM), for inactives: at the top dose activity change, negative = cytotoxicity, actives largely listed as cytotoxic; AID 588856
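HepG2 CAGA-GFP cells (1000/well, DMEM with 1% FBS) received compound, then TGF-beta at 500 pg/mL final, and were incubated 18 hours at 37 degrees C. Viability was read by CellTiter-Glo luminescence. Media-only wells were set as complete cell-killing and DMSO as no toxicity.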
HT1080-NT tox – kills 2HG-producing HT-1080-NT fibrosarcoma cells; HT-1080-NT fibrosarcoma viability, CellTiter-Glo ATP luminescence, 48 h; Potency, µM (titrated, usually from 46.1 µM), without a hit: at the highest dose activity, negative = less viability, actives largely listed as cytotoxic; AID 686970; 360,000 compounds, 1.6% hits;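 note: NT is the 2HG producing partner of a matched IDH1 knockdown line; 0% = DMSO-treated cells and -100% = media-only wells without cells; nearly all actives have a fitted effect of over 55% in size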
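750 cells/well, RPMI + 5% FBS; 2 h settle, compound pin-transfer, 48 h at 37 degrees C. CellTiter-Glo 10 min RT, luminescence. Normalized to DMSO and media-only wells.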
KB-V1 cytotox – kills drug-selected multidrug resistant KB-V1 cells; KB-V1 MDR cells viability, CellTiter-Glo, 72 h; Potency, µM (titrated, usually from 46.1 µM), usual class: cytotoxic; 400,000 compounds, 3.4% hits; AID 1347076; note: % is set by controls: 0 for no effect and ±100 for the full control effect; nearly all actives have a fitted effect of over 60% in size
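qHTS viability screen in drug-selected KB-V1 MDR cells: 72 h compound treatment at 37 degrees C, ATP luminescence end point.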
TGFb SMAD3 inh – blocks TGF-b signaling; HepG2 CAGA-GFP TGF-b/SMAD3 reporter, GFP fluorescence, 18 h; TGF-beta stimulated, 500 pg/mL final; 410,000 compounds, 1.2% hits; Potency, µM (top dose mostly 46.1 µM), for the others: at the top dose activity, negative = inhibition, usual class: inhibitors; AID 588855; note: % is set by controls: 0 for no effect and ±100 for the full control effect; nearly all actives have a fitted effect of over 65% in size
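HEPG2 CAGA-GFP, 1000 cells/well; 2 h settle, 37 C; cpd via pin tool; TGF-b 500 pg/mL final; 18 h, 37 C; GFP imaging ex488/em500-530; %Activity normalised to -TGF-b and +DMSO controls; CRC fit, curve class.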
Active calls of the source: *; i = inactive; ? = inconclusive; . = not tested or not shown; ! = not active in a repeat. Calls come from the whole dose curve; as a rule, active = well fitted curve in the direction sought with a large enough effect; inconclusive = small, poorly fitted or top-dose-only effect, or another doubt; inactive = no such curve, though single readings can be large; an effect the other way counts as inactive or inconclusive. Potency is the fitted concentration of half-maximal effect.

SMILES | KB-3-1 tox | HT1080 IDH1KD tx | HepG2 tox | HT1080-NT tox | KB-V1 cytotox | TGFb SMAD3 inh
CCn1c(COc2ccccc2C)nnc1SCC(=O)N1CCN(c2ccccc2)CC1 | ? | -22% | -20% | ? | 8.2µM* | ?
Cc1cccc(-n2c(=O)c3ccccc3n(Cc3ccc(F)cc3)c2=O)c1 | i | . | -3% | . | i | -5%
Cc1ccc(N/N=C(\C#N)C(=O)c2ccsc2)cc1 | ? | ? | -22% | ? | ? | ?
O=C(Nc1ccc(F)cc1F)N1CCCN(c2ccc(C(F)(F)F)cn2)CC1 | ? | 13µM* | -29% | ? | ? | -10%
Cc1cc(/C=C2/SC(=S)N(c3ccc([N+](=O)[O-])cc3)C2=O)c(C)n1-c1cccnc1 | ? | -9% | -18% | -9% | i | -12%
COc1cccc(/C=C2\CCc3ccccc3C2=O)c1 | i | ? | -36% | ? | i | ?
O=S(=O)(CS(=O)(=O)c1ccccc1)c1ccccc1 | ? | 10% | 5% | 10% | i | 26%
Cc1nc(N2CCN(C)CC2)c2c3c(sc2n1)CCCC3 | i | -8% | 1% | -16% | i | 7%
CC1(C(=O)Nc2cccc(-n3cnnn3)c2)Cc2ccccc2C(=O)O1 (centres undefined) | i | 9% | 4% | 3% | 12µM* | 12%
Cc1cc(-c2nc3ccccc3o2)c2ccccc2n1 | i | -4% | -14% | 5% | 13µM* | 0%
CC(C)C[C@H]1CN([C@@H](CC(C)C)CN2CCCC2CN2C(=S)NC[C@@H]2Cc2ccc(O)cc2)C(=S)N1CC1CCCCCC1 (some centres undefined) | ? | 6% | 4% | 5% | ? | -25%
Cc1ccc(-c2nc(CS(=O)(=O)CC(=O)N3CCc4ccccc4C3)c(C)o2)cc1 | 18µM* | -14% | -12% | 2% | ? | -15%
O=c1cc(CN2CCN(c3ccccc3F)CC2)c2cc3c(cc2o1)CCCC3 | i | 18% | 18µM* | 4% | i | ?
CCN(CC)C(=O)c1cccc(-c2csc(C(O)c3ccc(F)c(OC)c3)n2)c1 (centres undefined) | i | ? | -5% | 1µM* | ? | ?
COC(=O)[C@@]1(Cc2ccccc2)[C@H]2C(=O)N(C)C(=O)[C@H]2[C@H]2CN=C(SC)N21 | i | 3% | -4% | 5% | i | 6%
O=C(NNc1ccccc1)c1ccc(Cl)c(Cl)c1 | i | -9% | -15% | ? | 18µM* | 0%
COc1ccc(C[C@H]2CN3C(=NC[C@@H]3Cc3ccc(O)cc3)N2C[C@H](C)NC(=O)c2ccc(C)c(Br)c2)cc1 | ? | -14% | 18µM* | -15% | i | 22µM*
C=C1CCN(C(Cc2ccccc2)C(=O)NC2CCN(Cc3ccccc3)CC2)S(=O)(=O)c2ccccc21 (centres undefined) | . | . | 4% | . | . | -7%
Cc1ccc(CNC(=O)C2CCN(c3nc4ccccc4n(C)c3=O)CC2)cc1 | i | . | 1% | . | i | -1%
COc1ccc(OC)c(C2CC(=O)Nc3ccc4ccccc4c32)c1 (centres undefined) | i | . | -37% | . | i | -28%
Cc1cc(C)n2nc(CNC(=O)c3ccc(Cl)cc3)nc2n1 | i | . | -25% | . | i | -4%
O=C(NCCCCCCCN1CCCCCCC1)C(C1CCCCC1)C1CCCCC1 | ? | ? | -3% | -16% | 3.3µM* | 18µM*
Oc1ccc(C[C@H]2CNCCN2CCC23CC4CC(CC(C4)C2)C3)cc1 | ? | ? | -92% | 16µM* | i | ?
CC(C)NC(=S)NNc1ncnc2sc3c(c12)CC(C)(C)OC3 | i | 1% | -25% | 7% | i | -17%
O=C(Nc1ccc(Cl)cc1Cl)[C@@H]1CC=C[C@@H]2CCN(Cc3ccccc3)C(=O)[C@@H]21 | i | . | 0% | . | ? | -24%
SMILES | KB-3-1 tox | HT1080 IDH1KD tx | HepG2 tox | HT1080-NT tox | KB-V1 cytotox | TGFb SMAD3 inh
Cc1ccc(NC(NC(=O)c2ccccc2[N+](=O)[O-])C(Cl)(Cl)Cl)cc1 (centres undefined) | i | 0% | -11% | -1% | 21µM* | -3%
COc1ccc(C(=O)NCc2ccc3c(c2)CCN3C(=O)c2ccc(C)cc2)cc1 | . | . | -14% | . | . | -19%
COc1ccc2sc(N(CCCN(C)C)C(=O)c3ccc(S(=O)(=O)N4CCc5ccccc5C4)cc3)nc2c1 | ? | ? | -76% | ? | 23µM* | 16µM*
Cc1ccc(C(=O)c2oc3ccccc3c2NC(=O)Cc2coc3cc(C)ccc23)cc1 | i | . | 8% | . | i | 0%
CC(C)(C)NS(=O)(=O)c1ccc(CCC(=O)Nc2ccc3c(c2)OCCO3)cc1 | i | 7% | -5% | 0% | 16µM* | -10%
Cn1c(NCc2ccccc2)nc2c1c(=O)n(Cc1ccc(Br)cc1)c(=O)n2C | i | ? | -53% | ? | i | 0%
CC1CCN(C(=O)c2cc(-c3cccc(Cl)c3)on2)CC1 | i | . | -22% | . | i | -3%
CCCN1CCN(CCCNC(=O)c2cc3c(Cl)nc4ccccc4c3s2)CC1 | i | . | 13µM* | . | ? | ?
CN(C(=O)CSc1cc(C(=O)c2nccn2C)c2ccccc2n1)c1ccccc1 | ? | -28% | -24% | -26% | ? | 14µM*
O=C(CSc1ncc2c(n1)-c1ccccc1N(Cc1ccc(F)cc1)S2(=O)=O)NCc1ccccc1 | i | . | 1% | . | i | 12%
O=C(Nc1ccc2ccccc2c1)c1nc(S(=O)(=O)Cc2ccccc2F)ncc1Cl | i | . | -62% | . | i | ?
CCN(CC)CCNc1nc2cc(OC)c(OC)cc2c2nc(-c3ccccc3)nn12 | 16µM* | -4% | -9% | -7% | 9.2µM* | 7%
Cc1ccc(C(C2=C(O)CC(C)(C)CC2=O)C2C(=O)CC(C)(C)CC2=O)s1 (centres undefined) | i | 1% | -3% | ? | i | -10%
NC(c1csc(Nc2nccc(C(F)(F)F)n2)n1)C1CCCCC1 (centres undefined) | i | 21µM* | -96% | 21µM* | i | ?
O=C(Nc1cccs1)Nc1cc(C(F)(F)F)ccc1Cl | . | . | -84% | . | . | .
CSc1cccc(NC(=O)/C=C/c2ccc(Cl)cc2)c1 | ? | ? | -29% | ? | 15µM* | ?
CCCCn1c(SCC(=O)c2ccccc2)nc2sc3c(c2c1=O)CCCC3 | i | . | 2% | . | i | 21%

Bioassay records (PubChem BioAssay)
